Laboratory results taken from PubChem BioAssay (Tox21).
Records with an inconclusive call do not appear. Activity calls are given as the source filed them. Unless noted, the call rests on the fitted dose curve; in most records, active means well fitted curve in the direction sought with a large enough effect in the repeat runs; inconclusive means weak or mixed curves; inactive means no such curve, though single readings can be large; an effect the other way counts as inactive or inconclusive.

How the values were obtained:
[1] = qHTS assay to identify small molecule agonists of the vitamin D receptor (VDR) signaling pathway - cell viability counter screen (AID 743224); further: series mostly up to about 63 µM; on the % scale 0 is the no-effect control and ±100 the full control effect; nearly all actives have a fitted effect of over 50% in size
Summary of the method: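 VDR-bla cell line, quantitative HTS format; 16 h compound incubation (37C, 5% CO2); ATP-based CellTiter-Glo luminescence measured in the reporter assay wells.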

[2] = qHTS assay to identify small molecule antagonists of the vitamin D receptor (VDR) signaling pathway - cell viability counter screen (AID 743225); further: on the % scale 0 is the no-effect control and ±100 the full control effect; nearly all actives have a fitted effect of over 50% in size
Summary of the method: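 Parallel cytotoxicity test: VDR-UAS-bla HEK 293T, 3 nM (final) 1-alpha,25-dihydroxyvitamin D3 with test compound, 16 h, 37C. Endpoint is CellTiter-Glo luminescence in the same wells.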

[3] = qHTS assay to identify small molecule agonists of the NFkB signaling pathway (AID 1159509; active means well fitted curve in the direction sought with a large enough effect in the signal ratio in the repeat runs, not every such curve was filed as active; the % refers to the signal ratio; further: series mostly up to about 61 µM; on the % scale 0 is the no-effect control and ±100 the full control effect)
Summary of the method: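 After overnight attachment, reporter cells received test compounds, DMSO or positive controls and were incubated 5 hr at 37 C. FRET substrate was then added for 1.5 hr at room temperature before dual-emission fluorescence reading.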

[4] = qHTS assay to identify small molecule agonists of the endoplasmic reticulum stress response signaling pathway (AID 1159516; active means well fitted activation curve with a large enough effect in the signal ratio in the repeat runs, not every such curve was filed as active; the % refers to the signal ratio; further: on the % scale 0 is the no-effect control and ±100 the full control effect)
Summary of the method: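 ER stress element reporter (bla) in HeLa. 1,500 cells/well, overnight attachment; 5 hr compound; 2 hr RT substrate; dual-emission fluorescence.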

[5] = qHTS assay to identify small molecule agonists of the endoplasmic reticulum stress response signaling pathway - cell viability counter screen (AID 1159517; calls by dose curve;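 further: HeLa cells carrying an ER stress response element beta-lactamase reporter; series mostly up to about 61 µM; on the % scale 0 is the no-effect control and ±100 the full control effect; nearly all actives have a fitted effect of over 50% in size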)
Summary of the method: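 Luminescence readout: CellTiter-Glo, 30 min RT, same wells as the ESRE-bla reporter read. HeLa ESRE-bla, 1,500 cells/well, o/n 37 C; cpd 5 hr 37 C/5% CO2.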

[6] = qHTS assay to identify small molecule antagonists of the retinoid-related orphan receptor gamma (ROR-gamma) signaling pathway - cell viability counter screen (AID 1159520); further: on the % scale 0 is the no-effect control and ±100 the full control effect; nearly all actives have a fitted effect of over 50% in size
Summary of the method: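 Tet-on ROR gamma CHO cells (1,000/well) were plated 4 hr, given compounds in DMSO for 2 hr at 37 C, then induced with 1 uM final doxycycline for 16 hr. Viability was read as ATP by CellTiter-Glo luminescence after 30 min.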

[7] = qHTS assay to identify small molecule agonists of the AP-1 signaling pathway - cell viability counter screen (AID 1159525; calls by dose curve; further: nearly all actives have a fitted effect of over 55% in size)
Summary of the method: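 ME-180 AP-1-bla, 2500 cells/well, Opti-MEM + 0.5% dialyzed FBS; overnight 37 °C; cpd 15-pt titration, 5 h 37 °C; CellTiter-Glo 30 min RT; luminescence read; normalised to TOAB and DMSO controls.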

[8] = qHTS assay to identify small molecule agonists of the AP-1 signaling pathway (AID 1159526; calls by dose curve; further: on the % scale 0 is the no-effect control and ±100 the full control effect)
[9] = biological target: Nuclear receptor ROR-gamma (Homo sapiens) (UniProt P51449); assay: qHTS assay to identify small molecule antagonists of the retinoid-related orphan receptor gamma (ROR-gamma) signaling pathway (AID 1159521)
Summary of the method: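 Decreased RORE-driven luciferase luminescence indicates antagonism. Tet-on RORγ CHO cells received compound, then 1 uM final doxycycline 2 h later; signal read after 16 h incubation.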

Cc1c(NC(=O)c2cccnc2)c(=O)n(-c2ccccc2)n1C
inactive: outcome [1] | outcome [2] | outcome [3] | outcome [4] | outcome [5] | outcome [6] | outcome [7] | outcome [8]

CCCCCCCCCCCCCCC(=O)NC(CO)CCCCCCCCCCCCCC (stereo unspecified)
inactive: outcome [1] | outcome [2] | outcome [3] | outcome [4] | outcome [5] | outcome [6] | outcome [9] | outcome [7] | outcome [8]

C/C=C(\C)C(=O)OCCc1ccccc1
inactive: outcome [1] | outcome [2] | outcome [3] | outcome [4] | outcome [5] | outcome [9] | outcome [7] | outcome [8]

[O-][n+]1cccc(/C(Cl)=N/OC[C@@H](O)CN2CCCCC2)c1
inactive: outcome [1] | outcome [2] | outcome [3] | outcome [4] | outcome [6] | outcome [9] | outcome [7] | outcome [8]

CN(C)CC/C=C1/c2ccccc2COc2ccc(CC(=O)O)cc21
inactive: outcome [1] | outcome [2] | outcome [3] | outcome [4] | outcome [5] | outcome [6] | outcome [7] | outcome [8]

N#Cc1ccccc1O
inactive: outcome [1] | outcome [2] | outcome [3] | outcome [4] | outcome [5] | outcome [9] | outcome [7] | outcome [8]

C/C=C(\C)C(C)=O
inactive: outcome [1] | outcome [2] | outcome [3] | outcome [4] | outcome [5] | outcome [6] | outcome [9] | outcome [8]

CCC[C@@H]1C[C@@H](C(=O)N[C@@H]([C@H]2O[C@H](SC)[C@H](O)[C@@H](O)[C@H]2O)[C@@H](C)O)N(C)C1
inactive: outcome [1] | outcome [2] | outcome [3] | outcome [4] | outcome [5] | outcome [6] | outcome [9] | outcome [8]

O=C(O)CNC(=O)CNC(=O)CNC(=O)CSC(=O)c1ccccc1
inactive: outcome [1] | outcome [2] | outcome [3] | outcome [4] | outcome [5] | outcome [6] | outcome [9] | outcome [7] | outcome [8]

O=C1NC(c2ccccc2)(c2ccccc2)C(=O)N1COP(=O)(O)O
inactive: outcome [1] | outcome [2] | outcome [3] | outcome [4] | outcome [5] | outcome [6] | outcome [9] | outcome [7] | outcome [8]

O=C(NCN1CCOCC1)c1cnccn1
inactive: outcome [1] | outcome [2] | outcome [3] | outcome [4] | outcome [6] | outcome [9] | outcome [7] | outcome [8]

CC(C)OC(=O)OCOP(=O)(CO[C@H](C)Cn1cnc2c(N)ncnc21)OCOC(=O)OC(C)C
inactive: outcome [1] | outcome [2] | outcome [3] | outcome [4] | outcome [6] | outcome [9] | outcome [7] | outcome [8]

CCC(C)C(C)=O (stereo unspecified)
inactive: outcome [1] | outcome [2] | outcome [3] | outcome [4] | outcome [5] | outcome [6] | outcome [9] | outcome [8]

COc1cc2c(cc1OC)CN(C(=O)[C@H](C)N[C@@H](CCc1ccccc1)C(=O)O)[C@H](C(=O)O)C2
inactive: outcome [1] | outcome [2] | outcome [3] | outcome [4] | outcome [5] | outcome [6] | outcome [7] | outcome [8]

CCCCOCCOC(=O)COc1ccc(Cl)cc1Cl
inactive: outcome [1] | outcome [2] | outcome [3] | outcome [4] | outcome [5] | outcome [6] | outcome [9] | outcome [7] | outcome [8]

O=C(O)CONC(=O)c1ccccc1
inactive: outcome [2] | outcome [3] | outcome [4] | outcome [9] | outcome [7] | outcome [8]

CCCC(=O)OCCC(C)CCC=C(C)C (stereo unspecified)
inactive: outcome [1] | outcome [3] | outcome [4] | outcome [6] | outcome [8]

CC(C)CCOC(=O)c1ccccc1
inactive: outcome [1] | outcome [2] | outcome [3] | outcome [4] | outcome [5] | outcome [6] | outcome [9] | outcome [7] | outcome [8]

CO[C@@]1(NC(=O)Cc2cccs2)C(=O)N2C(C(=O)O)=C(COC(N)=O)CS[C@@H]21
inactive: outcome [1] | outcome [2] | outcome [3] | outcome [4] | outcome [5] | outcome [9] | outcome [7] | outcome [8]

O=C[O][Al]([O]C=O)[O]C=O
inactive: outcome [1] | outcome [2] | outcome [3] | outcome [4] | outcome [6] | outcome [9] | outcome [7] | outcome [8]

Cc1ccc(C(=O)O)cc1[N+](=O)[O-]
inactive: outcome [1] | outcome [3] | outcome [4] | outcome [6] | outcome [9] | outcome [7] | outcome [8]

CN(C)CCN(C)CCO
inactive: outcome [2] | outcome [3] | outcome [4] | outcome [5] | outcome [6] | outcome [9] | outcome [7] | outcome [8]

c1ccc(B(c2ccccc2)c2ccccc2)cc1
inactive: outcome [1] | outcome [2] | outcome [3] | outcome [4] | outcome [5] | outcome [6] | outcome [9] | outcome [7] | outcome [8]

CC1=C(C(=O)O)N2C(=O)[C@@H](NC(=O)[C@H](N)c3ccccc3)[C@H]2SC1
inactive: outcome [1] | outcome [2] | outcome [3] | outcome [4] | outcome [5] | outcome [6] | outcome [9] | outcome [8]

c1ccc(-c2nn[nH]n2)cc1
inactive: outcome [2] | outcome [3] | outcome [4] | outcome [6] | outcome [9] | outcome [7] | outcome [8]

CC1CC(=O)CC(C)(C)C1 (stereo unspecified)
inactive: outcome [1] | outcome [2] | outcome [3] | outcome [4] | outcome [5] | outcome [6] | outcome [7] | outcome [8]

ONc1ccccc1
inactive: outcome [1] | outcome [2] | outcome [3] | outcome [4] | outcome [5] | outcome [6] | outcome [9] | outcome [7] | outcome [8]

CCCC(CC)c1ccccc1 (stereo unspecified)
inactive: outcome [2] | outcome [3] | outcome [4] | outcome [5] | outcome [6] | outcome [7] | outcome [8]

CC/C=C\CCOC(=O)c1ccccc1O
inactive: outcome [1] | outcome [2] | outcome [3] | outcome [4] | outcome [6] | outcome [9] | outcome [7] | outcome [8]

CCC(C)OC(C)CC (stereo unspecified)
inactive: outcome [1] | outcome [2] | outcome [3] | outcome [4] | outcome [5] | outcome [6] | outcome [9] | outcome [7] | outcome [8]

O=C1CCC(=O)N1Cl
inactive: outcome [1] | outcome [2] | outcome [3] | outcome [4] | outcome [5] | outcome [6] | outcome [9] | outcome [7] | outcome [8]

CC1=C(C(=O)O)N2C(=O)[C@@H](NC(=O)[C@H](N)C3=CCC=CC3)[C@H]2SC1
inactive: outcome [1] | outcome [2] | outcome [3] | outcome [4] | outcome [5] | outcome [6] | outcome [9] | outcome [8]

O=S(=O)(O)c1ccc2c(N=Nc3ccc(S(=O)(=O)O)c4ccccc34)c(O)c(S(=O)(=O)O)cc2c1
inactive: activity change, negative = cytotoxicity [1] -0.166% [at 5.95 µM] | viability change, negative = cytotoxic [2] 6.08% [at 6.95 µM] | activation [3] 0.493% [at 6.95 µM] | activation [4] -2.39% [at 6.95 µM] | activity change, negative = cytotoxicity [5] 0.511% [at 6.95 µM] | activity, negative = cytotoxicity [6] -3.34% [at 8.39 µM] | activity change, negative = inhibition [9] 0.236% [at 8.39 µM] | viability change, negative = cytotoxic [7] 6.35% [at 6.97 µM] | activation [8] -3.05% [at 6.97 µM]
